These results are taken from PubChem BioAssay (Tox21).

Several values for one entry are separate records, joined by “and”; a condition that tells them apart may be missing. Identical values can stand only once. Inconclusive results are not listed. Entries that show only a call come without a potency. A structure can be active in one record and inactive in another. Activity calls are given as the source filed them. Calls come from the whole dose curve; as a rule, active = well fitted cell-killing curve with a large enough effect in the repeat runs; inconclusive = weak or mixed curves, or effect the other way; inactive = flat fitted curve, though single readings scatter.
Potency is the fitted concentration of half-maximal effect.

The experiment can be described thus: Human pregnane X receptor (PXR) small molecule agonists, qHTS cell viability counter screen (AID 1346977). Note: nearly all actives have a fitted effect of over 50% in size. The following applies: PXR-Luc HepG2 viability, CellTiter-Fluor, 24 h; series mostly up to 92.4 µM; activity change, negative = cytotoxicity: at the top concentration. From the text:
U.S. Tox21 Program National Center for Advancing Translational Sciences [NCATS] NIH Chemical Genomics Center [NCGC] U.S. Environmental Protection Agency [EPA] National Institutes of Environmental Health Sciences [NIEHS] National Toxicology Program [NTP] U.S. Food and Drug Administration [FDA] Tox21 Assay Overview: The human pregnane X receptor (hPXR) regulates the expression of several drug metabolizing enzymes and induction of these proteins is a major mechanism for developing drug resistance in cancer. One such key enzyme catalyzing the drug metabolism is cytochrome P450 3A4 (CYP3A4). Changes in CYP3A4 expression affect drug metabolism, thereby reducing the therapeutic efficacy and altering toxicological response to a drug and which finally causes adverse drug interaction. To screen Tox21 libraries for compounds that activate hPXR-mediated CYP3A4 gene expression, PXR-Luc HepG2 cells were used. Also cytotoxicity of the compounds was tested in parallel by measuring the cell viability using CellTiter-Fluor assay system in the same wells.
Tox21 Assay Protocol Summary: PXR-Luc HepG2 cells were dispensed at 2,000 per well in 5uL of assay medium containing 5% charcoal-stripped FBS into white solid bottom 1536-well plates (Corning Life Sciences, Corning, NY) using a Multidrop Combi (Thermo Scientific, Waltham, MA) dispenser. The assay plates were incubated at 37 C and 5% CO2 for 5hr, and then 23nL of compounds dissolved in DMSO and positive control were transferred using a Pintool station (Wako, San Diego, CA). The assay plates were incubated at 37C and 5% CO2 for 24hr. For cytotoxicity read, after 23hr incubation at 37C, 1uL CellTiter-Fluor reagent (Promega Corporation, Madison, WI) was added to each well of the assay plates using Flying Reagent Dispenser (FRD, Aurora Discovery, San Diego, CA). After 1hr incubation at 37C and 5% CO2, the fluorescence signal was quantified using a ViewLux plate reader (PerkinElmer, Shelton, CT).
In general terms: qHTS replaces the single test concentration by a dilution series.
Turning to `[Cl-].[Cl-].[Cl-].[Fe+3]`, the Potency result was “inactive”.
In the case of `COc1ccc(O)c(C(C)(C)C)c1`, the Potency entry was “inactive”.
Take `C[C@]12CC[C@H]3[C@@H](CCC4=CC(=O)CC[C@@H]43)[C@@H]1CC[C@@H]2O`: the Potency entry is “inactive”.
On to `CC(C)Nc1ccc(Nc2ccccc2)cc1`, for which the Potency was 20 µM (active) and 27.3 µM (active).
For the compound `OCCOCCO`, the “activity change, negative = cytotoxicity” value is 5.86% (inactive).
As for `COc1ccc(CO)cc1`, the Potency result was “inactive”.
On to `CCC[CH2][Sn]([Cl])([CH2]CCC)[CH2]CCC`, for which the Potency is 562 nM (active) and 433 nM (active).
For the compound `ClCc1ccccn1`, the Potency entry is “inactive”.
In the case of `Clc1ccc(C(Cl)(Cl)Cl)cc1`, the Potency entry was “inactive”.
Consider `Cc1ccc(N=CN(C)C=Nc2ccc(C)cc2C)c(C)c1`, for which the “activity change, negative = cytotoxicity” value was 8.89% [at 42.5 µM] (inactive).
For `CCOP(=O)(OCC)OCC`, the Potency result was “inactive”.
Take `C[C@]12CCC(=O)C=C1CC[C@@H]1[C@@H]2CC[C@@]2(C)[C@H]1CC[C@]2(C)O`: the Potency entry was “inactive”.
Consider `Cn1c(-c2ccccc2)cc(-c2ccccc2)[n+]1C`, for which the Potency entry is “inactive”.
For `CCOS(=O)(=O)OCC`, the Potency entry was “inactive”.
`O=S(=O)(O)C(F)(F)C(F)(F)C(F)(F)C(F)(F)C(F)(F)C(F)(F)C(F)(F)C(F)(F)F`: the Potency result is “inactive”.
In the case of `NN=C(N)N`, the Potency entry was “inactive”.
In the case of `O=[N+]([O-])c1ccc(Nc2ccccc2)cc1`, the Potency is 39.8 µM (active) and 48.6 µM (active).
Turning to `c1ccc(C2CO2)cc1` (stereo not given), the Potency result was “inactive”.
In the case of `Clc1ccccc1-c1nnc(-c2ccccc2Cl)nn1`, the Potency entry was “inactive”.
With `CC(C)=CC1C(C(=O)OCN2C(=O)C3=C(CCCC3)C2=O)C1(C)C` (stereo not given), the Potency entry was “inactive”.
On to `Nc1ccc([N+](=O)[O-])cc1N`, for which the Potency was 22.4 µM (active) and 61.1 µM (active).
As to `CC(C)(O)C#N`, the Potency result was “inactive”.
On to `Nc1ccc2ccccc2c1`, for which the Potency entry was “inactive”.
For the compound `CNC(=O)CSP(=S)(OC)OC`, the “activity change, negative = cytotoxicity” value was 12.7% (inactive).
Turning to `CC(O)CN(CC(C)O)CC(C)O` (stereo not given), the Potency result was “inactive”.
Consider `Oc1ccc(Cl)cc1Cl`, for which the Potency entry is “inactive”.
Take `C=CC(Cl)CCl` (stereo not given): the Potency result was “inactive”.
Consider `ClC(Cl)(Cl)Br`, for which the Potency entry was “inactive”.
Take `COP(=S)(OC)Oc1ccc(S(=O)(=O)N(C)C)cc1`: the Potency result was “inactive”.
`[CH3][Sn]([Cl])([Cl])[Cl]`: the Potency result is “inactive”.
For the compound `CCNc1nc(Cl)nc(NC(C)(C)C#N)n1`, the Potency entry is “inactive”.
Turning to `N#Cc1nn(-c2c(Cl)cc(C(F)(F)F)cc2Cl)c(N)c1S(=O)C(F)(F)F` (stereo not given), the Potency was 19.4 µM (active) and 29.8 µM (active).
As for `O=NN(c1ccccc1)c1ccccc1`, the Potency result was “inactive”.
Regarding `Brc1ccc(Br)cc1`, the Potency result is “inactive”.
Regarding `CC(C)COC(=O)c1ccccc1C(=O)OCC(C)C`, the Potency entry was “inactive”.
Same read-out and setting: for `S=c1[nH]c2ccccc2[nH]1` the value was 50.1 µM (active) and inactive; for `CCCCCCCCCc1ccc(O)cc1`, 61.1 µM (active).
On to `Cl`, for which the Potency result is “inactive”.
As for `CC(C)CON=O`, the Potency result was “inactive”.
As to `Cc1cc(Cl)ccc1N=CN(C)C`, the Potency entry was “inactive”.
